# This is one part of a sample in which hits are shown more often than they occur.
# 14-3-3g Raf: modulators of human 14-3-3 gamma - Raf peptide interaction | inhibition, % at 40 µM | 160,000 tested, 0.19% active | FP, 14-3-3gamma / TMR-pS259-Raf peptide binding; in the data active = inhibition above about 30%
# Target sequence (P61981 whole entry, looked up): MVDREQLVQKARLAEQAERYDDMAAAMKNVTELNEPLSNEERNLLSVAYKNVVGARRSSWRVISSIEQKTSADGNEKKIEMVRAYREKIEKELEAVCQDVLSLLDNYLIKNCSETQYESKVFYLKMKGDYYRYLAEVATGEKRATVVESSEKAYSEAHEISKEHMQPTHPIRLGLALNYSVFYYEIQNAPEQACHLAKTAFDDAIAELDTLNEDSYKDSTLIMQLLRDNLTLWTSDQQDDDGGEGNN
# Hits are given with their value; – = inactive; + = active, no number.
SMILES,14-3-3g Raf
CN1C(=O)c2cccc3c(N4CCOCC4)ccc(c23)C1=O,–
Cc1ccc(NC(=O)c2cc3nc(-c4cccs4)cc(C(F)(F)F)n3n2)cc1C,–
CCc1ccccc1N(CC)C(=O)c1cc2cc3ccc(OC)cc3nc2o1,177
COc1ccc(NC(=O)c2cn(CC(C)C)c(=O)c3cc(OC)c(OC)cc23)cc1OC,–
C=CCC1C(C)=NN(C(=O)c2ccc(Cl)cc2)C1(C)O (stereo not drawn),–
Cc1ccc2cc3cc(C(=O)NC4CC4)oc3nc2c1,36
O=C(COC(=O)c1cccc(N2Cc3ccccc3C2)c1)c1ccc([N+](=O)[O-])cc1,–
CCCCOc1ccc(S(=O)(=O)N2CCSC2c2ccccc2OC)cc1 (stereo not drawn),–
Cc1ccc(CNC(=O)c2ccc(CNS(=O)(=O)c3ccc(C)cc3)cc2)cc1,–
CC1=C(C(=O)N2CCOCC2)C(c2ccc(O)c([N+](=O)[O-])c2)C2=C(CCCC2=O)N1 (stereo not drawn),–
Cc1ccc2cc3cc(C(=O)N4CCN(c5ccc([N+](=O)[O-])cc5)CC4)oc3nc2c1,–
CCN(C(=O)CN1C(=S)NC(C)(C)CC1C)c1ccc(C)c(C)c1 (stereo not drawn),–
O=C(NC1CCN(Cc2ccccc2)CC1)C1CCN(S(=O)(=O)c2ccc(Br)s2)CC1,–
COc1ccc(-c2ccc3c(N)c(C(=O)c4ccc5c(c4)OCCO5)sc3n2)cc1,71
CCC(C)NC(=O)COc1ccc2c(c1)C(=O)CC(C)(C)O2 (stereo not drawn),–
CCCc1ccc(O)c(N=Cc2cc(Br)cc(OCC)c2O)c1,–
Cc1nc(Nc2ccc(S(=O)(=O)Nc3nccs3)cc2)sc1C(=O)Nc1ccccc1,–
COc1ccc(C2C(C(=O)NCC3COc4ccccc4O3)c3cc(OC)c(OC)cc3C(=O)N2C)cc1 (stereo not drawn),–
CCOC(=O)C1CCCN(C(=O)c2ccc(C(C)(C)C)cc2)C1 (stereo not drawn),–
CC1=CC(C)(C)Nc2ccc(OC(=O)c3ccccc3Br)cc21,–
CCOc1ccc(C(=O)Nc2cccc(-c3nc4cc(Cl)ccc4o3)c2)cc1,–
COc1ccc(NC(=O)c2ccc(N3CC4CC(C3)c3cccc(=O)n3C4)c(NC(=O)c3cccc(C(F)(F)F)c3)c2)cc1Cl (stereo not drawn),–
Cc1nc2ccc(-c3ccc4nc(C)n(-c5ccc6c(c5)OCO6)c(=O)c4c3)cc2c(=O)n1-c1ccc2c(c1)OCO2,–
Nc1ccc2c3c(cccc13)C(=O)N(c1ccccc1)C2=O,87
COc1cccc(-n2c(=O)c3sccc3n(Cc3ccc(C)cc3C)c2=O)c1,–
SMILES,14-3-3g Raf
CCSCCOC(=O)C1=C(C)NC2=C(C(=O)CC(c3ccccc3Cl)C2)C1c1ccc(F)cc1 (stereo not drawn),–
O=C1CC(c2ccccc2Br)c2cc3c(cc2N1)OCO3 (stereo not drawn),–
CCNc1cccc2c1C(=O)N(C)C2=O,–
Oc1cccc2ccc(C=Cc3ccccc3)nc12,–
Cn1c(=O)c(NC2CCCCC2)c2c3c(cccc31)C(=O)c1ccccc1-2,32
CCOC(=O)CN=C1CC(C)(C)CC2=C1Sc1ncnc(OC)c1N2,81
Cc1cccc(NC(=O)CCN2C(=S)NC(C)(C)CC2C)c1C (stereo not drawn),–
c1ccc(CNc2ncnc3ccccc23)cc1,–
O=C(Nn1cnnc1)C(Sc1ccccc1)c1ccccc1 (stereo not drawn),–
Cc1ccc(C(=O)NCC(C)(C)O)cc1,67
CCC(=O)Oc1c(-c2ccccc2)c2nc3ccccc3nc2c2ccccc12,–
CCC(=O)N1c2ccccc2NC2=C(C(=O)CC(c3cccs3)C2)C1c1ccc(C(F)(F)F)cc1 (stereo not drawn),–
O=C1c2cccc3c([N+](=O)[O-])ccc(c23)C(=O)N1c1ccccc1,–
Cc1ccc(N2C(=O)c3cccc4c(Cl)ccc(c34)C2=O)cc1,–
CCn1c(=O)n(CC(=O)NCCCOC)c(=O)c2ccccc21,–
COc1ccc(-n2c(=O)[nH]cc(C(=O)Nc3ccc4c(c3)OCCO4)c2=O)cc1,–
CC(=O)c1c(C)[nH]c(C(=O)N2CCCCC2C)c1C (stereo not drawn),–
CCOc1ccc(NC(=O)CCCN2C(=O)c3ccccc3C2=O)cc1,–
CCCSc1nnc2c(n1)OC(C=Cc1ccco1)Nc1ccc(Br)cc1-2 (stereo not drawn),58
CC1(C)NC(=O)N(CC(O)CN(c2cccc3ccccc23)S(=O)(=O)c2ccccc2)C1=O (stereo not drawn),–
Cc1ccc(N=Cc2cc(-c3ccccc3)oc2S)c(C)c1,90
COc1ccc(OC)c(N(CC(=O)Nc2ccc(Br)cc2)S(=O)(=O)c2ccccc2)c1,–
CCOC(=O)C1=C(C)NC(C)=C(C(=O)OC)C1c1cccc([N+](=O)[O-])c1 (stereo not drawn),–
COc1ccc(/C(O)=C2/C(=O)C(=O)N(CCCN(C)C)C2c2ccc(Cl)cc2)cc1OC (stereo not drawn),–
C=Cc1c(C)c2cc3[nH]c(cc4nc(cc5nc(cc1[nH]2)C(C)=C5CCC(=O)O)C(CCC(=O)O)=C4C)c(C)c3C=C,+
SMILES,14-3-3g Raf
CC1CCN(C(=O)c2c[nH]c3ccc(S(=O)(=O)N4CCCCC4c4cccnc4)cc3c2=O)CC1 (stereo not drawn),–
Cn1c(=O)c(N2CCOCC2)c2c3c(cccc31)C(=O)c1ccccc1-2,50
CNC(=O)c1ccc(CNS(=O)(=O)c2ccc(C)cc2)cc1,–
CNc1cc(Nc2ccc(C)cc2)c2c3c(onc13)-c1ccccc1C2=O,–
Cc1cc(N)c2ccccc2n1,–
Cc1ccc(C(=O)NCCNC(=O)c2ccc(C)cc2)cc1,–
CCC(=O)N1CCc2cc(S(=O)(=O)CCC(=O)Nc3ccc(C)cc3)ccc21,–
Cc1ccc(NS(=O)(=O)c2cccc(C(=O)Nc3nncs3)c2)cc1,–
CC1=NN(C(=O)c2ccc(Cl)cc2)C(O)(c2cccc([N+](=O)[O-])c2)C1 (stereo not drawn),–
C=CCNc1ccc2c3c(cccc13)C(=O)N(c1ccccc1)C2=O,158
O=C1c2cccc3cccc(c23)C(=O)N1c1ccccc1,–
Cc1[nH][nH]c(=O)c1C(c1ccc(OC(=O)c2ccc(F)cc2)cc1)c1c(C)[nH][nH]c1=O,–
COC(=O)c1cc(NC(=O)C2CC(=O)NC(=Nc3ccc(C)cc3)S2)cc(C(=O)OC)c1 (stereo not drawn),–
Cc1ccc2cc3cc(C(=O)NC4CCCC4)oc3nc2c1,–
CCOC(=O)N1CCC(NC(=O)CSCc2nc(-c3ccc(OC)c(OC)c3)oc2C)CC1,61
Oc1ccc(Br)cc1C=Nc1nc(C23CC4CC(CC(C4)C2)C3)cs1,–
O=C(Nc1nc2ccc([N+](=O)[O-])cc2s1)c1ccccc1Oc1ccccc1,–
O=C(CSc1nc2c(sc3ccccc32)c(=O)n1CCc1c[nH]c2ccccc12)NC1CCCC1,–
CCOC(=O)c1cnc2c(C)c(Cl)ccc2c1Nc1cccc([N+](=O)[O-])c1,–
Cc1ccccc1CNC(=O)c1ccc(N(C)S(=O)(=O)c2ccccc2)cc1,–
CCc1nc2ccccc2c(NC(=O)CN2CCN(C)CC2)c1C,–
O=C(COc1ccc2c(c1)C(=O)CC1(CCCCC1)O2)NCc1ccccc1,–
CC(=O)Oc1c(C)cc(O)c2ccccc12,–
CCOC(=O)CCCSc1nc2sc(C)c(C)c2c(=O)n1-c1ccccc1,44
